Results: the supplement of paper PMC8728848
Shown is part of a subset that was picked to be rich in the strongest signals.

What was measured:
Assay in all cases: glycan array binding signal (z-score within array); higher = stronger binding
Details in all cases: glycan notation: IUPAC condensed, linker removed
Fuc(a1-2)Gal = target: Fuc(a1-2)Gal
Procedure, shortened: (§1)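 Arrays were curated from the Consortium for Functional Glycomics database, 3228 in total, and kept only where the protein sequence was available. Binding is expressed as a within-array Z-score. This score was averaged across arrays of the same protein sequence at different concentrations or buffers and across linkers, and negative values can be read as non-binding.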

[1] = target: Fuc(a1-2)Gal(b1-3)GlcNAc(b1-3)[Fuc(a1-2)Gal(b1-3)GlcNAc(b1-6)]GalNAc
Procedure, shortened: as §1

[2] = target: Fuc(a1-2)Gal(b1-4)GlcNAc(b1-3)Gal(b1-4)GlcNAc(b1-2)Man(a1-3)[Fuc(a1-2)Gal(b1-4)GlcNAc(b1-3)Gal(b1-4)GlcNAc(b1-2)Man(a1-6)]Man(b1-4)GlcNAc(b1-4)GlcNAc
Procedure, shortened: as §1

[3] = target: Fuc(a1-2)[Gal(a1-3)]Gal(b1-4)[Fuc(a1-3)]Glc
Procedure, shortened: as §1

[4] = target: Fuc(a1-3)[Gal(b1-4)]GlcNAc(b1-2)Man(a1-3)[Fuc(a1-3)[Gal(b1-4)]GlcNAc(b1-2)Man(a1-6)]Man(b1-4)GlcNAc(b1-4)[Fuc(a1-6)]GlcNAc
Procedure, shortened: as §1

[5] = target: Fuc(a1-3)[Gal(b1-4)]GlcNAc(b1-6)[Gal(b1-3)GlcNAc(b1-3)]Gal(b1-4)Glc
Procedure, shortened: as §1

[6] = target: Fuc(a1-3)[GalNAc(b1-4)]GlcNAc
Procedure, shortened: as §1

Fuc(a1-4)GlcNAc = target: Fuc(a1-4)GlcNAc
Procedure, shortened: as §1

[7] = target: Gal(a1-3)Gal(b1-3)GlcNAc(b1-2)Man
Procedure, shortened: as §1

[8] = target: Gal(a1-3)Gal(b1-3)GlcNAc(b1-6)GalNAc
Procedure, shortened: as §1

[9] = target: Gal(a1-3)Gal(b1-4)GlcNAc(b1-6)GalNAc
Procedure, shortened: as §1

[10] = target: Gal(a1-4)Gal(b1-3)GlcNAc(b1-2)Man(a1-3)[Gal(a1-4)Gal(b1-3)GlcNAc(b1-2)Man(a1-6)]Man(b1-4)GlcNAc(b1-4)GlcNAc
Procedure, shortened: as §1

[11] = target: Gal(b1-3)GlcNAc(b1-2)[Gal(b1-3)GlcNAc(b1-6)]Man(a1-6)[Gal(b1-3)GlcNAc(b1-2)Man(a1-3)]Man(b1-4)GlcNAc(b1-4)GlcNAc
Procedure, shortened: as §1

Gal(b1-4)GlcNAc(b1-2)Man = target: Gal(b1-4)GlcNAc(b1-2)Man
Procedure, shortened: as §1

[12] = target: Gal(b1-4)GlcNAc(b1-2)Man(a1-6)Man(b1-4)GlcNAc(b1-4)GlcNAc
Procedure, shortened: as §1

[13] = target: Gal(b1-4)GlcNAc(b1-2)Man(a1-6)[Man(a1-3)]Man(b1-4)GlcNAc(b1-4)GlcNAc
Procedure, shortened: as §1

[14] = target: Gal(b1-4)GlcNAc(b1-2)[Gal(b1-4)GlcNAc(b1-6)]Man(a1-6)[GlcNAc(b1-4)][Gal(b1-4)GlcNAc(b1-2)[Gal(b1-4)GlcNAc(b1-4)]Man(a1-3)]Man(b1-4)GlcNAc(b1-4)[Fuc(a1-6)]GlcNAc
Procedure, shortened: as §1

[15] = target: Gal(b1-4)GlcNAc(b1-3)Gal(b1-3)GlcNAc
Procedure, shortened: as §1

[16] = target: Gal(b1-4)GlcNAc(b1-3)Gal(b1-4)GlcNAc(b1-2)[Gal(b1-4)GlcNAc(b1-3)Gal(b1-4)GlcNAc(b1-6)]Man(a1-6)[Gal(b1-4)GlcNAc(b1-3)Gal(b1-4)GlcNAc(b1-2)Man(a1-3)]Man(b1-4)GlcNAc(b1-4)GlcNAc
Procedure, shortened: as §1

[17] = target: Gal(b1-4)GlcNAc(b1-3)Gal(b1-4)GlcNAc(b1-3)Gal(b1-4)GlcNAc(b1-2)Man(a1-3)[Gal(b1-4)GlcNAc(b1-3)Gal(b1-4)GlcNAc(b1-3)Gal(b1-4)GlcNAc(b1-2)Man(a1-6)]Man(b1-4)GlcNAc(b1-4)[Fuc(a1-6)]GlcNAc
Procedure, shortened: as §1

[18] = target: Gal(b1-4)GlcNAc(b1-3)Gal(b1-4)GlcNAc(b1-3)Gal(b1-4)GlcNAc(b1-2)[Gal(b1-4)GlcNAc(b1-3)Gal(b1-4)GlcNAc(b1-3)Gal(b1-4)GlcNAc(b1-6)]Man(a1-6)[Gal(b1-4)GlcNAc(b1-3)Gal(b1-4)GlcNAc(b1-3)Gal(b1-4)GlcNAc(b1-2)Man(a1-3)]Man(b1-4)GlcNAc(b1-4)[Fuc(a1-6)]GlcNAc
Procedure, shortened: as §1

[19] = target: Gal(b1-4)GlcNAc(b1-3)Gal(b1-4)GlcNAc(b1-3)Gal(b1-4)GlcNAc(b1-3)Gal(b1-4)GlcNAc(b1-3)Gal(b1-4)GlcNAc(b1-2)Man(a1-3)[Gal(b1-4)GlcNAc(b1-3)Gal(b1-4)GlcNAc(b1-3)Gal(b1-4)GlcNAc(b1-3)Gal(b1-4)GlcNAc(b1-3)Gal(b1-4)GlcNAc(b1-2)Man(a1-6)]Man(b1-4)GlcNAc(b1-4)GlcNAc
Procedure, shortened: as §1

[20] = target: Gal(b1-4)GlcNAc(b1-3)Gal(b1-4)GlcNAc(b1-6)[Gal(b1-3)]GalNAc
Procedure, shortened: as §1

[21] = target: Gal(b1-4)GlcNAc(b1-3)Gal(b1-4)[Fuc(a1-3)]GlcNAc(b1-3)Gal(b1-4)[Fuc(a1-3)]GlcNAc
Procedure, shortened: as §1

[22] = target: Gal(b1-4)GlcNAc(b1-3)[Fuc(a1-3)GlcNAc(b1-6)]Gal(b1-4)Glc
Procedure, shortened: as §1

Gal(b1-6)Gal = target: Gal(b1-6)Gal
Procedure, shortened: as §1

[23] = target: GalNAc(b1-4)GlcNAc(b1-2)Man(a1-3)[GalNAc(b1-4)GlcNAc(b1-2)Man(a1-6)]Man(b1-4)GlcNAc(b1-4)GlcNAc
Procedure, shortened: as §1

GalNAc(b1-6)GalNAc = target: GalNAc(b1-6)GalNAc
Procedure, shortened: as §1

[24] = target: Glc(a1-6)Glc(a1-6)Glc(a1-6)Glc
Procedure, shortened: as §1

[25] = target: GlcNAc(a1-4)Gal(b1-4)GlcNAc(b1-3)Gal(b1-4)[Fuc(a1-3)]GlcNAc(b1-3)Gal(b1-4)[Fuc(a1-3)]GlcNAc
Procedure, shortened: as §1

[26] = target: GlcNAc(b1-2)[GlcNAc(b1-4)]Man(a1-3)[GlcNAc(b1-4)][GlcNAc(b1-2)[GlcNAc(b1-6)]Man(a1-6)]Man(b1-4)GlcNAc(b1-4)GlcNAc
Procedure, shortened: as §1

[27] = target: GlcNAc(b1-2)[GlcNAc(b1-6)]Man(a1-6)[GlcNAc(b1-2)Man(a1-3)]Man(b1-4)GlcNAc(b1-4)GlcNAc
Procedure, shortened: as §1

[28] = target: GlcNAc(b1-3)Gal(b1-4)GlcNAc
Procedure, shortened: as §1

[29] = target: GlcNAc(b1-3)Gal(b1-4)GlcNAc(b1-2)[GlcNAc(b1-3)Gal(b1-4)GlcNAc(b1-6)]Man(a1-6)[GlcNAc(b1-3)Gal(b1-4)GlcNAc(b1-2)Man(a1-3)]Man(b1-4)GlcNAc(b1-4)GlcNAc
Procedure, shortened: as §1

[30] = target: GlcNAc(b1-3)Gal(b1-4)GlcNAc(b1-3)Gal(b1-4)GlcNAc(b1-3)Gal(b1-4)GlcNAc(b1-3)Gal(b1-4)GlcNAc(b1-2)Man(a1-3)[GlcNAc(b1-3)Gal(b1-4)GlcNAc(b1-3)Gal(b1-4)GlcNAc(b1-3)Gal(b1-4)GlcNAc(b1-3)Gal(b1-4)GlcNAc(b1-2)Man(a1-6)]Man(b1-4)GlcNAc(b1-4)[Fuc(a1-6)]GlcNAc
Procedure, shortened: as §1

[31] = target: GlcNAc(b1-4)[GlcNAc(b1-6)]GalNAc
Procedure, shortened: as §1

[32] = target: Man(a1-2)Man(a1-3)[Man(a1-2)Man(a1-6)]Man(a1-6)[Man(a1-2)Man(a1-2)Man(a1-3)]Man(b1-4)GlcNAc(b1-4)GlcNAc
Procedure, shortened: as §1

Man(a1-3)[Man(a1-6)]Man = target: Man(a1-3)[Man(a1-6)]Man
Procedure, shortened: as §1

[33] = target: Man(a1-3)[Man(a1-6)]Man(a1-6)[Man(a1-2)Man(a1-3)]Man(b1-4)GlcNAc(b1-4)GlcNAc
Procedure, shortened: as §1

[34] = target: Neu5Ac(a2-3)Gal(b1-3)GalNAc
Procedure, shortened: as §1

[35] = target: Neu5Ac(a2-3)Gal(b1-3)GlcNAc(b1-2)Man
Procedure, shortened: as §1

[36] = target: Neu5Ac(a2-3)Gal(b1-4)GlcNAc6S
Procedure, shortened: as §1

[37] = target: Neu5Ac(a2-3)Gal(b1-4)[Fuc(a1-3)]GlcNAc(b1-3)GalNAc
Procedure, shortened: as §1

[38] = target: Neu5Ac(a2-6)Gal(b1-4)GlcNAc(b1-2)[Neu5Ac(a2-6)Gal(b1-4)GlcNAc(b1-6)]Man(a1-6)[Neu5Ac(a2-6)Gal(b1-4)GlcNAc(b1-2)Man(a1-3)][GlcNAc(b1-4)]Man(b1-4)GlcNAc(b1-4)GlcNAc
Procedure, shortened: as §1

[39] = target: Neu5Ac(a2-6)Gal(b1-4)GlcNAc(b1-3)Gal(b1-4)GlcNAc(b1-2)Man(a1-3)[Neu5Ac(a2-6)Gal(b1-4)GlcNAc(b1-3)Gal(b1-4)GlcNAc(b1-2)Man(a1-6)]GalNAc
Procedure, shortened: as §1

[40] = target: Neu5Ac(a2-6)Gal(b1-4)GlcNAc(b1-3)Gal(b1-4)GlcNAc(b1-3)Gal(b1-4)GlcNAc(b1-2)Man(a1-3)[Neu5Ac(a2-6)Gal(b1-4)GlcNAc(b1-3)Gal(b1-4)GlcNAc(b1-3)Gal(b1-4)GlcNAc(b1-2)Man(a1-6)]GalNAc
Procedure, shortened: as §1

[41] = target: Neu5Ac(a2-6)Gal(b1-4)GlcNAc(b1-6)[Gal(b1-3)GlcNAc(b1-3)]Gal(b1-4)Glc
Procedure, shortened: as §1

[42] = target: Neu5Ac(a2-6)Gal(b1-4)GlcNAc(b1-6)[Gal(b1-3)]GalNAc
Procedure, shortened: as §1

[43] = target: Neu5Gc(a2-3)Gal(b1-3)[Fuc(a1-4)]GlcNAc
Procedure, shortened: as §1

B1: SP15308F-bth-333-19-333 (Bacteroides thetaiotaomicron) (protein)
chain: SCNNEWESEQYVQMVSFKAPVNAQGVTPIYIRYKPEGKVTYQLPLIVSGSTMNSKDLNVHVGLDLDTLDVLNVEHFGSRKELFFKPLENKYYEFPETVQIPAGECTSLLPIDFALKDLDQVDKWVLPLAIQSNDPSHNYQANPRKFYRRAMLRISPFNDYSGQYSATAYKVYFKGNEKEAIVPEYHTSYVIDDKTIFFYAGLIDIDRLDRKYYKIKFEFTEEKIDLQTRKLKISSDNEDINLVVKGQPSYTVEEEMDATRPYLKHIYVTINNLEYEFTDYTSVPGYPLEYVVKGSLTMERKINTQIPDEDQAIEW
glycan array binding signal (z-score) (Fuc(a1-2)Gal): -0.518
glycan array binding signal (z-score) [1]: 0.606
glycan array binding signal (z-score) [2]: 3.55
glycan array binding signal (z-score) [3]: -0.455
glycan array binding signal (z-score) [4]: -0.717
glycan array binding signal (z-score) [5]: 0.652
glycan array binding signal (z-score) [6]: 6.34
glycan array binding signal (z-score) (Fuc(a1-4)GlcNAc): 7.35
glycan array binding signal (z-score) [7]: 0.13
glycan array binding signal (z-score) [8]: -1.04
glycan array binding signal (z-score) [9]: -0.976
glycan array binding signal (z-score) [10]: -1.15
glycan array binding signal (z-score) [11]: 0.375
glycan array binding signal (z-score) (Gal(b1-4)GlcNAc(b1-2)Man): 2.88
glycan array binding signal (z-score) [12]: -1.02
glycan array binding signal (z-score) [13]: -0.531
glycan array binding signal (z-score) [14]: 0.062
glycan array binding signal (z-score) [15]: -0.026
glycan array binding signal (z-score) [16]: -0.769
glycan array binding signal (z-score) [17]: 1.45
glycan array binding signal (z-score) [18]: 0.279
glycan array binding signal (z-score) [19]: 3.23
glycan array binding signal (z-score) [20]: -0.045
glycan array binding signal (z-score) [21]: 0.753
glycan array binding signal (z-score) [22]: -0.005
glycan array binding signal (z-score) (Gal(b1-6)Gal): -0.244
glycan array binding signal (z-score) [23]: 1.38
glycan array binding signal (z-score) (GalNAc(b1-6)GalNAc): 2.02
glycan array binding signal (z-score) [24]: -0.539
glycan array binding signal (z-score) [25]: 2.63
glycan array binding signal (z-score) [26]: -1.46
glycan array binding signal (z-score) [27]: -0.327
glycan array binding signal (z-score) [28]: -0.835
glycan array binding signal (z-score) [29]: 2.85
glycan array binding signal (z-score) [30]: 2.43
glycan array binding signal (z-score) [31]: 0.249
glycan array binding signal (z-score) [32]: -0.143
glycan array binding signal (z-score) (Man(a1-3)[Man(a1-6)]Man): -0.694
glycan array binding signal (z-score) [33]: -0.363
glycan array binding signal (z-score) [34]: 1.83
glycan array binding signal (z-score) [35]: 1.15
glycan array binding signal (z-score) [36]: 1.4
glycan array binding signal (z-score) [37]: 3.76
glycan array binding signal (z-score) [38]: 0.627
glycan array binding signal (z-score) [39]: 3.27
glycan array binding signal (z-score) [40]: 2.6
glycan array binding signal (z-score) [41]: -0.927
glycan array binding signal (z-score) [42]: -0.014
glycan array binding signal (z-score) [43]: 0.217
